RGS8-Gao: regulators of human RGS8-Galphao interaction. P09471. multiplexed bead flow cytometry, RGS8-Galphao binding; actives lie on both sides. response (percent of control binding), % at 10 µM. 0.34% of 220,000 active. AID 1423; in the data active = response below about 60% or above about 140%; inactive = in between;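 also: Galphao activated as the GDP aluminium fluoride complex binding bead-coupled RGS8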
GSH bead fluor: GSH bead compound fluorescence profile; GSH beads flow cytometry, compound fluorescence 488/530 nm; hits give high values; 0.25% of 190,000 active; fluorescence (KMESF) at 10 µM; in the data active = fluorescence above about 89;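 also: glutathione beads carrying GST-tagged Bcl family fusion proteins plus one bare bead set; values are compound well signal with DMSO vehicle wells as background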
Avidin fluor: compound fluoresces at 488/530 nm on avidin beads. compound fluorescence 488/530 nm, flow cytometry; hits give high values. fluorescence (KMESF) at 10 µM. 0.38% of 220,000 active; in the data active = fluorescence above about 47
RGS7-Gao: regulators of human RGS7-Galphao interaction; Multiplexed bead flow cytometry, RGS7-Galphao binding; actives lie on both sides; binding response (% of control), % at 10 µM; P09471; 0.35% of 220,000 active; AID 1439; in the data active = binding response below about 49% or above about 150%; inconclusive = no clear call, values can overlap the other calls; inactive = in between;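 also: fluorescent Galphao held in activated GDP-AlF4 state binding bead-coupled RGS7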
RGS16-Gao HTS: RGS16-Galphao interaction regulator (human); bead-based flow cytometry RGS16-Galphao binding, fluorescence; actives lie on both sides; binding response (% of control), % at 10 µM; 0.38% of 220,000 active; AID 1441;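 also: Galphao activated by GDP with aluminum fluoride before binding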
Target sequence (O15492 whole entry, looked up): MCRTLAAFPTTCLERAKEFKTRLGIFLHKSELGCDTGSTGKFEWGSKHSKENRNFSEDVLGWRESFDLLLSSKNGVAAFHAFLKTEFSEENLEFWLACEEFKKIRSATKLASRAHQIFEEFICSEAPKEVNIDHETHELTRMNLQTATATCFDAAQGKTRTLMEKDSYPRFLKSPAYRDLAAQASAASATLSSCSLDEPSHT
Target sequence (P09471 whole entry, looked up): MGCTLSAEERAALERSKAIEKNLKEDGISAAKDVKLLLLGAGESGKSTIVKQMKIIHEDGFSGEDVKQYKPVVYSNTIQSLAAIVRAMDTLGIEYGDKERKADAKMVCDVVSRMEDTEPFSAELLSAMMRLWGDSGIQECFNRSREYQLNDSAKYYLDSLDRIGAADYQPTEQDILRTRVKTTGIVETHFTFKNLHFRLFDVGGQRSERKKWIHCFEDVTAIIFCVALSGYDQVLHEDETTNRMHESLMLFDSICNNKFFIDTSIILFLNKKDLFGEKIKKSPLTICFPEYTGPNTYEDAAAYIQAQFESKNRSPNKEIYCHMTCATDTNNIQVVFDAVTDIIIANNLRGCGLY
RGS4-Gao reg: modulates binding of RGS4 to human Galphao. P09471. Multiplexed bead flow cytometry; actives lie on both sides. binding response (% of control), % at 10 µM. 0.33% of 220,000 active; in the data active = binding response below about 49% or above about 150%; inactive = in between;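 also: fluorescent Galphao activated with aluminum fluoride binding bead-coupled RGS4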
RGS-Gao: modulates binding between human RGS4 and Galphao. shares compounds with RGS16-Gao HTS. multiplexed bead flow cytometry, RGS–Galpha-o binding. RGS4–Galpha-o binding response, % at 10 µM. 99% of 1,600 active;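 also: fluorescently labeled Galpha-o bound to GDP with aluminium fluoride binding biotinylated RGS beads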
Avidin counter: biotin-avidin bead binding disruption counter-screen | inhibition, % at 10 µM | streptavidin beads, fluorescein-biotin binding, flow cytometry | 1,700 tested, under 10 active | shares compounds with RGS16-Gao HTS;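 active = inhibition above 50%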;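 also: median green fluorescence of gated singlet beads compared with DMSO control wells; 0% = DMSO wells and 100% = complete loss of bead fluorescence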
RGS8-Gao confirm: RGS8-Galphao interaction regulation, single point confirmation. shares compounds with RGS16-Gao HTS. bead-based flow cytometry RGS8-Galphao binding, fluorescence; actives lie on both sides. AID 1836. binding response (% of control), % at 10 µM. 3% of 1,700 active; in the data active = binding response below about 72% or above about 130%; inactive = in between;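 also: Galphao activated as GDP AlF4 complex before binding bead RGS8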
RGS7-Gao confirm: confirmation of regulators of human RGS7-Galphao interaction; shares compounds with RGS16-Gao HTS; bead-based flow cytometry RGS7-Galphao binding; actives lie on both sides; response (percent of control binding), % at 10 µM; 7.8% of 1,700 active; in the data active = response below about 75% or above about 130%; inactive = in between;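 also: fluorescent Galphao activated with GDP and aluminum fluoride binding bead-coupled RGS7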
RGS16-Gao single: confirmation of regulators of human RGS16-Galphao interaction; shares compounds with RGS16-Gao HTS; bead-based flow cytometry, RGS16-Galphao binding; actives lie on both sides; response (% of control binding), % at 10 µM; 4% of 1,700 active; AID 1838; in the data active = response below about 74% or above about 130%; inactive = in between;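 also: Galphao activated as the GDP aluminium fluoride complex binding bead-coupled RGS16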
RGS4-Gao single: confirmation of regulators of human RGS4-Galphao interaction; shares compounds with RGS16-Gao HTS; RGS4-Galphao binding, multiplexed bead flow cytometry; actives lie on both sides; binding response (% of control), % at 10 µM; 4% of 1,700 active; in the data active = binding response below about 74% or above about 130%; inactive = in between
RGS19-Gao conf: confirmation of regulators of human RGS19-Galphao interaction. shares compounds with RGS16-Gao HTS. bead-based flow cytometry RGS19-Galphao binding; actives lie on both sides. response (percent of control binding), % at 10 µM. 5% of 1,700 active; in the data active = response below about 50% or above about 160%; inactive = in between;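 also: 100% = no compound control and 0% = blank background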
* marks the source's active call; other numbers are inactive results; i = inactive; ? = inconclusive; . = not tested or not shown; [ ] = dose if it differs, or a comment. Hits are enriched below; roughly 1.2% of the tested compounds scored in any of these assays. Unless noted, no rule for the calls is given here.

SMILES | RGS8-Gao | GSH bead fluor | Avidin fluor | RGS7-Gao | RGS16-Gao HTS | RGS4-Gao reg | Avidin counter | RGS8-Gao confirm | RGS7-Gao confirm | RGS16-Gao single | RGS4-Gao single | RGS19-Gao conf | others
Cc1cc(C)c(C#N)c(N)n1 | . | 11 | . | . | . | . | 0.0 | 101.3 | 99.1 | 99.0 | 102.0 | 94.0
O=C(NCCN1CCN(S(=O)(=O)c2ccc([N+](=O)[O-])cc2)CC1)C(=O)Nc1ccccc1 | 89.3 | 25 | 152* | 221.4*[activator] | 86.8 | 130.9 | -1.6 | 99.1 | 102.2 | 101.4 | 99.7 | 106.6 | RGS-Gao=130.9*
CN1CCN(CCP(=O)(c2ccccc2)c2ccccc2)CC1 | . | 16 | . | . | . | . | 0.2 | 98.7 | 96.9 | 97.8 | 98.6 | 96.9
CCN(CC)C(=O)C(=O)c1cccn1-c1c(Cl)cccc1C#N | 102.3 | 12 | 109* | 157.8*[activator] | 113.2 | 112.3 | 1.2 | 103.9 | 106.4 | 103.7 | 104.5 | 98.5 | RGS-Gao=112.3*
O=P(CCCCCCCCCP(=O)(c1ccccc1)c1ccccc1)(c1ccccc1)c1ccccc1 | 95.1 | 31 | 8 | 94.4 | 96.6 | 98.6 | . | . | . | . | . | .
CN(Cc1cn(C)nc1-c1ccccc1F)CC1CCN(Cc2ccccc2)CC1 | 100.4 | . | 4 | ? | 100.2 | 96.8 | . | . | . | . | . | .
CN(C)c1nc(N)nc(N(c2ccccc2)c2ccccc2)n1 | 99.9 | 18 | 7 | 100.2 | 98.4 | 101.4 | . | . | . | . | . | .
COc1ccc(-c2nc(C)sc2C)cc1 | 142.3*[activator] | 7 | 3 | 118.2 | 266.4 | 114.7 | -0.8 | 98.4 | 102.2 | 101.7 | 100.5 | 95.9 | RGS-Gao=114.7*
O=C(NCCc1c[nH]c2ccccc12)c1c(Cl)nc2sccn12 | 17.3* | 21 | -1 | 19.1* | 2.2* | 30.5* | -1.0 | 114.1 | 125.0 | 108.6 | 109.8 | 102.8
Cc1ccccc1NC(=O)Cn1nnc(S(=O)(=O)c2ccc(C(C)(C)C)cc2)c1N | 91.9 | 13 | 4 | 89.8 | 87.3 | 82.0 | . | . | . | . | . | .
CCOC(=O)C1C(c2ccc(O)c(O)c2)NC(=S)NC1(O)C(F)(F)F (configuration not stated) | 76.3 | 6 | 6 | 34.5* | 68.3 | 17.5* | 0.5 | 97.9 | 98.4 | 97.4 | 96.5 | 102.2
C=CCn1c(CNC(=O)c2ccccc2F)nnc1SCc1nc2ccccc2c(=O)[nH]1 | . | 10 | . | . | . | . | -0.8 | 98.0 | 96.4 | 97.2 | 97.1 | 89.5
CN1CCN(C2=C(Cl)C(=O)C(c3cnc(N4CCCCC4)s3)=C(Cl)C2=O)CC1 | 63.6 | 34 | 2 | 76.4 | 14.1* | 70.1 | -0.4 | 27.5* | 18.2* | -8.3* | 63.1* | -8.1* | RGS-Gao=70.1*
CCOC(=O)c1cccc(-n2c(C)nc3ccccc3c2=O)c1 | 90.7 | 29 | 13 | 99.7 | 72.6 | 96.5 | . | . | . | . | . | .
O=C(NC1(C(F)(F)F)NC(=O)N(Cc2ccccc2)C1=O)c1cccnc1 (configuration not stated) | 100.8 | 31 | 6 | 102.9 | 102.9 | 106.2 | . | . | . | . | . | .
O=C(Nc1ccc2oc(=O)ccc2c1)c1ccc(-c2cccc(Cl)c2)o1 | 98.9 | . | 13 | ? | 90.5 | 90.7 | . | . | . | . | . | .
